PubChem BioAssay (NCI)
This is part of a sample that, as a whole, favours compounds with a hit. Of some 79,000 tested, about 15% had one in any assay. Active and inactive are the calls of the source. Rule as the data show it: active = growth inhibition above about 70%; inactive = the rest.

What was measured:
[1] = NCI Yeast Anticancer Drug Screen. Data for the rad52 strain (AID 147);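 also: 0% = growth of vehicle-treated control cultures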; details: S. cerevisiae rad52 mutant growth inhibition, active compounds read high
How it was run: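 The repair-mutant yeast strain was incubated with compounds, then growth was read and inhibition derived relative to vehicle.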

[2] = NCI Yeast Anticancer Drug Screen. Data for the wt1 strain (AID 149);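 also: 0% = growth of vehicle-treated wt1 cultures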; details: S. cerevisiae wt1 strain (SPY 50644) growth inhibition, active compounds read high
How it was run: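 Each compound is tested on wt1 yeast and the loss of growth versus vehicle gives the inhibition value.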

[3] = NCI Yeast Anticancer Drug Screen. Data for the rad50EPP+ strain (AID 151);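 also: 0% = growth of vehicle-treated control cultures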; details: S. cerevisiae rad50 mutant strain, active compounds read high
How it was run: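 Vehicle-normalised growth inhibition; rad50EPP+ yeast strain, altered in DNA damage repair, compound-treated.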

[4] = NCI Yeast Anticancer Drug Screen. Data for the mgt1 strain (AID 153); details: S. cerevisiae mgt1 mutant growth inhibition, active compounds read high
How it was run: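 Vehicle-normalized growth inhibition is determined in mgt1 yeast, a strain selected for a defined alteration in DNA repair or cell cycle control.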

[5] = NCI Yeast Anticancer Drug Screen. Data for the rad50 strain (AID 155);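 also: 0% = growth of vehicle-only cultures of the same strain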; details: S. cerevisiae rad50 strain growth inhibition, active compounds read high
How it was run: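 Vehicle-treated cultures provide the reference for the growth inhibition reported for compound-exposed, repair-deficient yeast.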

[6] = NCI Yeast Anticancer Drug Screen. Data for the mec2-1 strain (AID 157); details: S. cerevisiae mec2-1 strain, active compounds read high
How it was run: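 Mutant yeast (mec2-1) grown with compound; growth inhibition relative to vehicle control reported.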

[7] = NCI Yeast Anticancer Drug Screen. Data for the rad14 strain (AID 159);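 also: 0% = growth of vehicle-treated control cultures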; details: S. cerevisiae rad14 strain growth inhibition, active compounds read high
How it was run: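 Inhibition of growth is reported for a repair-deficient yeast mutant following compound treatment, calculated relative to cultures that received vehicle.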

[8] = NCI Yeast Anticancer Drug Screen. Data for the sgs1 mgt1 strain (AID 161);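 also: 0% = growth of cultures given vehicle only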; details: S. cerevisiae sgs1 mgt1 strain, active compounds read high
How it was run: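 Yeast cells carrying a defined DNA-repair defect were exposed to test compounds. Growth inhibition was measured relative to vehicle-treated controls.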

[9] = NCI Yeast Anticancer Drug Screen. Data for the CLN2oe strain (AID 163);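 also: 0% = growth of vehicle-only control cultures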; details: S. cerevisiae CLN2oe strain, active compounds read high
How it was run: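 Compounds are applied to yeast harbouring a defined cell-cycle control change; reduced growth compared with vehicle-treated controls gives the value.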

[10] = NCI Yeast Anticancer Drug Screen. Data for the cln2 rad14 strain (AID 165);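 also: 0% = growth equal to vehicle treated cultures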; details: S. cerevisiae cln2 rad14 strain, active compounds read high
How it was run: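 Readout is yeast growth inhibition versus vehicle-treated controls, using a strain with cln2 and rad14 alterations exposed to compound.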

[11] = NCI Yeast Anticancer Drug Screen. Data for the bub3 strain (AID 167); details: S. cerevisiae bub3 mutant strain, active compounds read high
How it was run: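 Mutant yeast screening strain plus compound; vehicle-treated cultures serve as the 0% inhibition reference.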

[12] = NCI Yeast Anticancer Drug Screen. Data for the mlh1 strain (AID 171);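 also: 0% = growth of vehicle-treated control cultures of the same strain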; details: S. cerevisiae mlh1 strain growth inhibition, active compounds read high
How it was run: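 Measured: yeast growth. Reference: vehicle-treated controls. Organism: strain with a defined alteration affecting DNA damage repair or cell cycle control, treated with compound.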

[13] = NCI Yeast Anticancer Drug Screen. Data for the sgs1 strain (AID 173);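 also: 0% = growth of vehicle-only control cultures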; details: S. cerevisiae sgs1 mutant, active compounds read high
How it was run: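 Each compound was added to cultures of the altered yeast strain. Growth was recorded, and inhibition was derived by comparison with vehicle controls.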

[14] = NCI Yeast Anticancer Drug Screen. Data for the mlh1 rad18 strain (AID 175); details: S. cerevisiae mlh1 rad18 strain growth inhibition, active compounds read high
How it was run: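 Genetically defined yeast (DNA repair-deficient) exposed to compounds; growth inhibition determined relative to vehicle.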

[15] = NCI Yeast Anticancer Drug Screen. Data for the rad18 strain (AID 177); details: S. cerevisiae rad18 mutant growth inhibition, active compounds read high
How it was run: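 Vehicle-treated cultures served as the baseline for scoring compound-induced growth inhibition in DNA-repair-mutant yeast.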

[16] = NCI Yeast Anticancer Drug Screen. Data for the wt2 strain (AID 169); details: S. cerevisiae wt2 strain growth inhibition, active compounds read high
How it was run: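 Against vehicle-treated controls, the growth of yeast exposed to each compound was compared, and the inhibition was recorded.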

[17] = at 5.0 µM (retest, dose inferred, filed as 0.5)
[18] = at 50.0 µM (retest, dose inferred, filed as 5.0)

Measured: growth inhibition

Cc1ccc(S(=O)(=O)NC(=O)NC2=NC(C)(C)N(c3ccc(Cl)c(Cl)c3)C(N)=N2)cc1
inactive: [1]; at 1.2 µM -2% | [1]; at 3.7 µM -2% | [1]; at 11.0 µM -1% | [1]; at 33.0 µM -3% | [1]; at 100.0 µM -3% | [2]; at 1.2 µM -2% | [2]; at 3.7 µM 1% | [2]; at 11.0 µM -1% | [2]; at 33.0 µM -1% | [2]; at 100.0 µM -3% | [3]; at 1.2 µM -2% | [3]; at 3.7 µM -3% | [3]; at 11.0 µM -1% | [3]; at 33.0 µM -2% | [3]; at 100.0 µM 4% | [4]; at 1.2 µM 0% | [4]; at 3.7 µM -1% | [4]; at 11.0 µM -4% | [4]; at 33.0 µM 1% | [4]; at 100.0 µM -5% | [5]; at 1.2 µM -2% | [5]; at 3.7 µM -4% | [5]; [17] 7% | [5]; at 11.0 µM -5% | [5]; at 33.0 µM -3% | [5]; [18] 1% | [5]; at 50.0 µM -1.3% | [5]; at 100.0 µM -4% | [6]; at 1.2 µM -2% | [6]; at 3.7 µM 2% | [6]; [17] 1% | [6]; at 11.0 µM 4% | [6]; at 33.0 µM -3% | [6]; [18] -3% | [6]; at 50.0 µM -3.35% | [6]; at 100.0 µM -3% | [7]; at 1.2 µM -1% | [7]; at 3.7 µM 0% | [7]; at 11.0 µM 1% | [7]; at 33.0 µM 1% | [7]; at 100.0 µM 0% | [8]; [17] 6% | [8]; [18] -6% | [8]; at 50.0 µM 4.25% | [9]; at 1.2 µM -9% | [9]; at 3.7 µM -5% | [9]; at 11.0 µM -5% | [9]; at 33.0 µM -1% | [9]; at 100.0 µM -11% | [10]; [17] 1% | [10]; [18] 1% | [11]; at 1.2 µM -2% | [11]; at 3.7 µM -7% | [11]; [17] 1% | [11]; at 11.0 µM -6% | [11]; at 33.0 µM -8% | [11]; [18] -1% | [11]; at 50.0 µM -23.9% | [11]; at 100.0 µM -5% | [12]; at 1.2 µM -1% | [12]; at 3.7 µM 0% | [12]; at 11.0 µM -1% | [12]; at 33.0 µM 1% | [12]; at 100.0 µM -3% | [13]; at 1.2 µM -1% | [13]; at 3.7 µM -2% | [13]; at 11.0 µM -1% | [13]; at 33.0 µM -2% | [13]; at 100.0 µM -2% | [14]; [17] 0% | [14]; [18] 47% | [14]; at 50.0 µM 2.35% | [15]; at 1.2 µM -1% | [15]; at 3.7 µM 2% | [15]; at 11.0 µM 4% | [15]; at 33.0 µM 1% | [15]; at 100.0 µM -1%
active: [10]; at 50.0 µM 79.4%

O=c1ssc2ncccc12
inactive: [1]; at 1.2 µM 3% | [1]; at 3.7 µM 15% | [2]; at 1.2 µM 2% | [2]; at 3.7 µM -2% | [2]; at 11.0 µM 11% | [2]; at 33.0 µM 47% | [3]; at 1.2 µM -5% | [3]; at 3.7 µM 6% | [3]; at 11.0 µM 45% | [4]; at 1.2 µM -1% | [4]; at 3.7 µM 10% | [4]; at 11.0 µM 41% | [5]; at 1.2 µM 15% | [5]; at 3.7 µM 49% | [5]; [17] 24% | [6]; at 1.2 µM 3% | [6]; at 3.7 µM 6% | [6]; [17] 14% | [6]; at 11.0 µM 29% | [7]; at 1.2 µM 7% | [7]; at 3.7 µM 14% | [7]; at 11.0 µM 49% | [8]; [17] 31% | [10]; [17] 21% | [10]; at 50.0 µM 49.6% | [11]; at 1.2 µM 2% | [11]; at 3.7 µM 4% | [11]; [17] 23% | [11]; at 11.0 µM 36% | [16]; at 1.2 µM -6% | [16]; at 3.7 µM -4% | [16]; at 11.0 µM 15% | [16]; at 33.0 µM 57% | [12]; at 1.2 µM 9% | [12]; at 3.7 µM 20% | [12]; at 11.0 µM 56% | [13]; at 1.2 µM 4% | [13]; at 3.7 µM 12% | [14]; [17] 56% | [15]; at 1.2 µM 7% | [15]; at 3.7 µM 27%
active: [1]; at 11.0 µM 71% | [1]; at 33.0 µM 95% | [1]; at 100.0 µM 99% | [2]; at 100.0 µM 97% | [3]; at 33.0 µM 86% | [3]; at 100.0 µM 97% | [4]; at 33.0 µM 84% | [4]; at 100.0 µM 99% | [5]; at 11.0 µM 82% | [5]; at 33.0 µM 97% | [5]; [18] 99% | [5]; at 50.0 µM 97.1% | [5]; at 100.0 µM 99% | [6]; at 33.0 µM 83% | [6]; [18] 96% | [6]; at 50.0 µM 91.2% | [6]; at 100.0 µM 97% | [7]; at 33.0 µM 97% | [7]; at 100.0 µM 99% | [8]; [18] 96% | [8]; at 50.0 µM 93.2% | [10]; [18] 90% | [11]; at 33.0 µM 87% | [11]; [18] 97% | [11]; at 50.0 µM 93.2% | [11]; at 100.0 µM 98% | [16]; at 100.0 µM 98% | [12]; at 33.0 µM 95% | [12]; at 100.0 µM 99% | [13]; at 11.0 µM 72% | [13]; at 33.0 µM 96% | [13]; at 100.0 µM 99% | [14]; [18] 98% | [14]; at 50.0 µM 96.7% | [15]; at 11.0 µM 74% | [15]; at 33.0 µM 97% | [15]; at 100.0 µM 99%
